D2 ag-1 = Beta-Arrestin HTS for Positive Allosteric Modulators of the Human D2 Dopamine Receptor: Agonists | D(2) dopamine receptor (Homo sapiens), P14416 | DiscoveRx PathHunter D2 beta-arrestin, luminescence, 90 min; 100% = 57 uM dopamine signal | activation, % (no concentration beside the values) | 360,000 tested, 0.084% active; in the data active = activation above about 40%
Target sequence (P14416 whole entry, looked up): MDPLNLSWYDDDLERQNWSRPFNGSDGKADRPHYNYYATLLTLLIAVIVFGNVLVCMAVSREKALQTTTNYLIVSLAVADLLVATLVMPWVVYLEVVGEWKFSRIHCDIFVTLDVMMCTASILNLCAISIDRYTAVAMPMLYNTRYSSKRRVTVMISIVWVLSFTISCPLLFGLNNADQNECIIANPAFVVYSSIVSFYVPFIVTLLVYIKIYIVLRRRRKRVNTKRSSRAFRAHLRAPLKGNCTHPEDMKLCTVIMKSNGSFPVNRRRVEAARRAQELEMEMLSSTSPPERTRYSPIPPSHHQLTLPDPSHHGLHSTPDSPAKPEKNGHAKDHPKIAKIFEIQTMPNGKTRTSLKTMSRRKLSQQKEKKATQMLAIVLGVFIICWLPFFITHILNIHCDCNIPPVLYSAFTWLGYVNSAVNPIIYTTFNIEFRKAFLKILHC
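DiscoveRx PathHunter D2 beta-arrestin cells (2,100/well) attached overnight, then compound-stimulated 90 min at 37 C in HBSS/10 mM HEPES/0.1% Tween-20 buffer; beta-galactosidase complementation read by luminescence after 1 h at ambient temperature. Dopamine 57 uM final (EC100) as control.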
D2 PAM-1 = HTS Assay for Positive Allosteric Modulators of the Human D2 Dopamine Receptor: Primary Screen for Potentiators. D(2) dopamine receptor (Homo sapiens), P14416. HEK293 T-REx D2, calcium flux, EC20 dopamine potentiation. potentiation, % at 10 µM. 340,000 tested, 0.34% active;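 active = potentiation over 3 SD above the plate norm, cut at about 30% in these data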; also: 0% is about no effect
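Calcium flux readout, no-wash dye, 1 read/s. Inducible HEK293 Trex D2 line, overnight 30 C. Compound alone 180 s (agonist flags), then EC20 dopamine, another 180 s to score potentiation.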
D2 PAM-2 = Beta-Arrestin HTS for Positive Allosteric Modulators of the Human D2 Dopamine Receptor: Potentiators; D(2) dopamine receptor (Homo sapiens), P14416; DiscoveRx D2 beta-arrestin cells, luminescence, 90 min; 100% = 57 uM dopamine signal; potentiation, % (concentration not given with the values); 360,000 tested, 0.23% active; AID 624464, 2012; in the data active = potentiation above about 50%
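PathHunter D2 cells, attached overnight at 37 deg C, received compound in DMSO plus dopamine at EC20 (50 nM final) for 90 min at 37 deg C. Beta-arrestin recruitment was read as luminescence after 1 h with detection reagent at ambient temperature.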
D2 ag-2 = HTS Assay for Allosteric Agonists of the Human D2 Dopamine Receptor: Primary Screen for Agonists | activation, % at 2 µM | 340,000 tested, 0.53% active | AID 485358, 2010 | HEK293 T-REx D2 cells, calcium flux agonist mode;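 active = activation over 3 SD above normal in the single-dose calcium agonist read, cut at about 30% in these data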; also: 0% is about no effect
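In this primary screen, compounds producing a positive calcium signal within 180 s of addition to tetracycline-induced, force-coupled HEK293 Trex D2 cells are flagged; cells are dye-loaded with a no-wash calcium kit beforehand.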
D2 antag = HTS Assay for Allosteric Antagonists of the Human D2 Dopamine Receptor: Primary Screen for Antagonists | HEK293 TREx D2 cells, calcium flux, dopamine EC80 | 340,000 tested, 2% active | D(2) dopamine receptor (Homo sapiens), P14416 | inhibition, % at 10 µM; in the data active = inhibition above about 30%; inactive = below that, where a call was filed; also: 0% is about no effect
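Tetracycline-induced HEK293 TREx cells expressing D2 receptor forced-coupled to calcium signalling, loaded with no-wash calcium dye. Compounds added and calcium flux read 180 s, then dopamine added at EC80 and read a further 180 s.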
An asterisk follows results filed as active; ? = inconclusive; . = no result given. This is a sample that favours compounds with a hit; in the whole collection about 2.4% have one here.

SMILES | D2 ag-1 | D2 PAM-1 | D2 PAM-2 | D2 ag-2 | D2 antag
CCOC(=O)c1c(C=O)c2sc(C)cc2n1C | -1 | 8 | -6 | 0 | 43*
N#CCc1ccc(C(=O)c2ccccc2)s1 | 4 | 16 | -2 | 0 | 40*
CC(C)N(Cc1ccccc1)C(=O)/C=C/c1ccccc1[N+](=O)[O-] | 0 | 14 | -5 | 0 | -1
COC(=O)c1sc(S(=O)(=O)Nc2ccc(C)cc2)c(C(=O)OC)c1C | -4 | 32* | 1 | 5 | 4
COc1ccc2c3c(cccc13)N(C)N=C2C | 7 | 8 | 56* | 0 | -1
COc1ccccc1Nc1nc(-c2sc(N)nc2C)cs1 | 1 | 8 | -17 | 0 | 38*
CN(C)CC/C=C1/c2ccccc2Sc2ccc(Cl)cc21 | -6 | -26 | -36 | -1 | 103*
CS(=O)(=O)c1ccc(Oc2ccc(-c3nnco3)cc2)c([N+](=O)[O-])c1 | 2 | 41* | 7 | 2 | -2
CCC(C)c1ccccc1OCCCCN1CCCC1 (configuration not stated) | 0 | -23 | -33 | 0 | 65*
COc1cccc(-c2cn3c(n2)sc2cc(C(=O)NC4CCCCCC4)ccc23)c1 | . | -5 | . | 0 | .
CC(=O)c1cccc(NC(=S)N2CCN(c3ccccn3)CC2)c1 | -1 | -6 | -9 | 40* | 18
Oc1ccccc1N1CCN(c2ncnc3scc(-c4ccc(F)cc4)c23)CC1 | 2 | . | 2 | . | .
CC(C)COC(=O)c1ccc2c(c1O)C(=O)c1ccccc1C2=O | 13 | -1 | 62* | 0 | 2
CCOc1ccccc1NC(=O)COc1cccc2c(=O)n(CCOC)ccc12 | . | 6 | . | 1 | .
CCOC(=O)c1c(C)[nH]c(C(=O)COC(=O)C2CC2)c1C | 0 | -8 | -3 | 0 | -9
Cc1ccc(Cl)cc1NC(=O)COCc1cc(-c2ccco2)on1 | . | 0 | . | 0 | .
O=C(CCNC(=O)N1CC(=O)Nc2ccccc21)NCc1ccc(F)cc1 | -10 | -13 | -27 | 0 | 52*
CCN1C(=O)c2ccccc2S(=O)c2ccc(C(=O)N3CCN(c4cccc(Cl)c4)CC3)cc21 (configuration not stated) | . | -6 | . | 0 | .
COc1cc(OC)cc(C(=O)NC2CC3CCC(C2)N3Cc2ccco2)c1 (configuration not stated) | -3 | -17 | -37 | 2 | 48*
COc1ccc(S(=O)(=O)Nc2cccc(-c3ccc(N4CCCCCC4)nn3)c2)cc1 | . | -6 | . | 0 | .
CC(C)NCC(O)COc1ccc(CCOCC2CC2)cc1 (configuration not stated) | -6 | -2 | -7 | 2 | -5
CCCc1nn2c(=O)cc(COc3ccc(/C=C(\C#N)C(=O)Nc4ccccc4)cc3)nc2s1 | . | 3 | . | -1 | .
Cc1ccc(C(=O)NCCc2nnc3ccc(SCC(=O)Nc4c(C)cc(C)cc4C)nn23)cc1 | -8 | -1 | -16 | 0 | -6
O=[N+]([O-])c1nn(-c2ccc3c(c2)OCCO3)n(O)c1=NCCC1=CCCCC1 | ? | 3 | 147* | 1 | 6
COC(=O)Nc1nnc(Cc2ccccc2)s1 | -1 | 7 | -7 | -1 | -9
SMILES | D2 ag-1 | D2 PAM-1 | D2 PAM-2 | D2 ag-2 | D2 antag
O=C(CCN1CCN(C/C=C/c2ccccc2)CC1)Nc1ccccc1F | 3 | -2 | -15 | 3 | -15
N#CC1=C(N)Oc2ccccc2C12C(=O)Nc1n[nH]c(-c3ccccc3)c12 (configuration not stated) | 8 | 1 | 22 | -1 | -2
COC(=O)C1CCN(C(=O)c2sc3nc(-c4ccc(F)cc4)cn3c2C)CC1 | 1 | 31* | -6 | -1 | -4
O=C1CCN2C=Nc3cccc4ccc1c2c34 | 7 | -6 | 21 | 47* | 11
CC(C)(C)CN1CCC(Oc2cccc(C(=O)N3CCNC(=O)C3(C)C)c2)CC1 | -4 | 7 | -13 | 0 | 32*
CCOC(=O)c1ccc(Nc2c(-c3cccc(O)c3)nc3nc[nH]n23)cc1 | . | 8 | . | 1 | .
C=CCN1C(=O)/C(=C\c2ccc(C)cc2)N=C1SCC(=O)NCCC | -1 | 5 | -15 | 0 | 9
CCOC(=O)c1sc(NC(=S)NC(=O)c2ccco2)nc1C | -6 | 23 | 5 | -1 | -11
Cc1ccc(SCCOCCN2CCc3ccccc3C2)cc1 | -5 | -24 | -21 | -1 | 75*
Cc1ccc(NS(=O)(=O)c2ccc3oc(=O)c4ncn(C)c4c3c2)cc1C | . | 1 | . | . | .
COc1cccc(Nc2nc(CC(C)=O)ns2)c1 | 0 | -11 | 10 | 0 | 33*
COc1ccccc1Cn1c(C)c(C(=O)NCCC#N)sc1=O | -5 | . | -5 | . | .
O=C(O)C1CC=CCC1C(=O)NCCCCc1ccccc1 (configuration not stated) | 1 | 0 | -1 | 0 | 34*
Cc1cc2nnc(SCC(=O)N3C(C)CCCC3C)n2c(N)n1 (configuration not stated) | -2 | 37* | -1 | 1 | 30*
CCc1ccc(CN(C)CC(=O)Nc2sccc2C#N)cc1 | -3 | 9 | -13 | 0 | 64*
O=C(CCl)Nc1cccc(S(=O)(=O)NC2=NCCCCC2)c1 | -1 | . | -2 | . | .
C/C(Cn1nnc([N+](=O)[O-])n1)=N\NC(=O)c1ccc(O)cc1O | ? | 3 | 59* | 6 | 13
Cc1ccc(N2CCN(CC(O)COC3CCCCC3)CC2)cc1 (configuration not stated) | -3 | -26 | -16 | 0 | 63*
Cc1cccc(NCc2ccc(N(C)C)cc2)n1 | 1 | 33* | -6 | 0 | -16
CC1CN(CCOc2ccc(F)cc2)CC(C)O1 (configuration not stated) | -2 | 5 | -4 | -1 | -6
COc1ccc(OC)c(CN2CCN(CCc3ccccc3)C(CCO)C2)c1 (configuration not stated) | -6 | -17 | -9 | 1 | 45*
